# What was measured:
# Test in all cases: PBM binding z-score (relative to random genomic background probes); higher = stronger binding; sequences stand for … in GC…GCGATTGACAGCGTAGAATGAAGG
# [1] = test system: FXR:RXRa (NR concentration 270 nM, RXRa partner concentration 90 nM)
# How it was run: (§1)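 Custom Agilent 4×180K protein-binding microarrays carried double-stranded probes, each with a 34-nt variable region. These regions held direct-repeat seeds, single-nucleotide variants, half-site ablations and random human genomic background sequences. Ligand-free nuclear receptor dimers were incubated on the arrays for 1 h, antibodies against each partner (one per run) detected binding, and scanned fluorescence was regression-normalized. Binding z-scores take the random background probes as reference.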
# [2] = test system: LXRa:RXRa (NR concentration 270 nM, RXRa partner concentration 90 nM)
# How it was run: as §1
# [3] = test system: LXRa homodimer (NR concentration 270 nM)
# How it was run: as §1
# [4] = test system: LXRb:RXRa (NR concentration 270 nM, RXRa partner concentration 90 nM)
# How it was run: as §1
# [5] = test system: LXRb homodimer (NR concentration 270 nM)
# How it was run: as §1
# [6] = test system: PPARa:RXRa (NR concentration 270 nM, RXRa partner concentration 90 nM)
# How it was run: as §1
# [7] = test system: PPARg:RXRa (NR concentration 180 nM, RXRa partner concentration 90 nM)
# How it was run: as §1
# [8] = test system: PPARg:RXRa 270nM:90nM, anti-RXR (NR concentration 270 nM, RXRa partner concentration 90 nM)
# How it was run: as §1
# [9] = test system: PPARg:RXRa 30nM:10nM, anti-RXR (NR concentration 30 nM, RXRa partner concentration 10 nM)
# How it was run: as §1
# [10] = test system: PPARg:RXRa 90nM:30nM, anti-RXR (NR concentration 90 nM, RXRa partner concentration 30 nM)
# How it was run: as §1
# [11] = test system: PPARg:RXRa DBDmut IVT, anti-RXR (DBD mutation: RXRa K156A/R161A, NR concentration 270 nM, RXRa partner concentration 90 nM)
# How it was run: as §1
# [12] = test system: PPARg:RXRa IVT, anti-PPARg (NR concentration 270 nM, RXRa partner concentration 90 nM)
# How it was run: as §1
# [13] = test system: PPARg DBDmut:RXRa IVT, anti-PPARg (DBD mutation: PPARg1 K132A/R137A, NR concentration 270 nM, RXRa partner concentration 90 nM)
# How it was run: as §1
# [14] = test system: PPARg DBDmut IVT, anti-PPARg (DBD mutation: PPARg1 K132A/R137A, NR concentration 270 nM)
# How it was run: as §1
# [15] = test system: PPARg homodimer (NR concentration 180 nM)
# How it was run: as §1
# [16] = test system: PXR:RXRa (NR concentration 270 nM, RXRa partner concentration 90 nM)
# How it was run: as §1
# [17] = test system: PXR homodimer (NR concentration 270 nM)
# How it was run: as §1
# [18] = test system: RARa:RXR (NR concentration 270 nM, RXRa partner concentration 90 nM)
# How it was run: as §1
# [19] = test system: RARa homodimer (NR concentration 270 nM)
# How it was run: as §1
# [20] = test system: RARb:RXRa (NR concentration 270 nM, RXRa partner concentration 90 nM)
# How it was run: as §1
Sequence,PBM binding z-score [1],PBM binding z-score [2],PBM binding z-score [3],PBM binding z-score [4],PBM binding z-score [5],PBM binding z-score [6],PBM binding z-score [7],PBM binding z-score [8],PBM binding z-score [9],PBM binding z-score [10],PBM binding z-score [11],PBM binding z-score [12],PBM binding z-score [13],PBM binding z-score [14],PBM binding z-score [15],PBM binding z-score [16],PBM binding z-score [17],PBM binding z-score [18],PBM binding z-score [19],PBM binding z-score [20]
ACAGACAGGTGCTGAAGGTAACTCAGGCTATCAT,-0.388,-0.633,-0.46,-0.677,-0.731,-0.462,0.398,-0.189,-0.203,-0.342,-0.133,-0.503,-0.162,0.258,-0.279,-0.445,-0.113,-0.341,-0.406,-0.476
CGAACGAGGGCATGAATTGATAGCAAATGCCGAT,-0.0699,-0.102,-0.436,-0.0113,-0.655,0.924,0.992,0.623,0.00744,0.388,2.65,1.53,0.103,-0.47,0.00872,0.118,-0.261,0.259,-0.227,1.72
ACTATTAGTTGAGACGAGGACAACCGATAGGTTG,0.431,0.148,0.167,-0.324,0.49,-0.169,0.659,-0.132,0.0741,0.0272,0.000503,0.208,0.291,0.661,0.842,0.431,0.155,1.33,0.918,0.366
CTCGAAAGGTCGGTTGAGGTGAGTACACGGATAA,2.34,1.85,-0.128,1.5,-0.0877,2.77,0.546,1.4,0.191,0.951,0.186,0.928,0.39,-0.276,0.988,3.2,0.172,2.11,-0.296,3.15
CCTTACGGATCAAGGTTATAGCACGGGTGGTACG,0.336,0.57,0.38,0.5,0.21,0.917,0.684,0.188,-0.114,0.0556,-0.655,0.0573,-0.059,0.154,0.562,0.548,0.798,0.636,1.03,0.891
TCTTGAAGATCAAGCAGGTTAAGAAAGCCTGAGT,0.132,0.199,-0.36,0.402,-0.998,0.437,-0.324,1.11,2.96,1.74,1.28,-0.366,0.0587,-0.888,-0.603,0.456,-0.168,0.215,-1.22,0.0323
CCGACTGCGGCAAGGTTACCATAACGCACAGCCA,0.311,0.827,0.0346,0.9,-0.64,1.02,0.614,-0.189,-0.715,-0.26,-0.209,-0.134,-0.21,-0.256,0.4,0.562,0.00644,0.946,0.0538,0.845
CCAGACAGGTGACAAGGTAACTCAGCCTCGATTA,0.0849,0.145,-0.212,-0.039,-0.466,0.6,0.825,0.508,-0.365,0.0365,1.41,1.61,-0.344,-0.0688,0.918,-0.151,-0.207,0.278,0.367,0.783
GAACCAAGGTGAATAGGTCGTTGATGAGTAGGCG,0.855,0.803,-0.0902,0.55,-0.922,2.46,1.74,1.97,0.275,1.25,1.81,2.56,-0.234,-0.27,0.411,0.765,-0.0642,1.68,-0.0573,1.95
CATACAGGGTCAGCTAGGCCAGGGTAGGGACGGC,4.52,2.89,-0.0552,1.98,0.437,4.12,3.01,2.84,0.569,1.95,0.462,2.48,0.368,0.335,1.37,2.18,-0.00796,3.16,0.91,4.02
ACAGACAGGTGATGAAGGTAACTCTGGCTATCAT,-0.247,-0.358,-0.109,-0.536,-0.538,-0.229,0.485,-0.185,0.143,0.132,0.0322,0.477,0.353,0.0262,0.0574,-0.19,-0.412,0.0777,-0.252,0.114
CAAACTAGGTCAAAGCTCAAAGTCGAGCCAACCA,4.62,3.4,0.633,2.4,0.592,5.71,10.2,8.74,9.03,9.54,8.73,8.57,5.63,0.922,1.88,1.33,0.241,2.86,0.284,3.84
CCTCACGGGTCACGAGGTTATAGCACGACGAGCG,6.54,4.19,0.232,3.64,-0.109,5.59,6.23,5.68,2.34,4.25,1.87,3.65,0.599,-0.0554,3.5,4.4,0.143,5.63,0.537,4.43
TCATATAGGTAAAGGTGGAAGTCGAACGATATGA,0.695,0.507,0.313,0.415,0.0945,1.93,2.54,3.54,4.18,3.93,3.45,2.86,1.27,1.48,0.634,0.357,0.267,0.637,0.638,0.387
